DT40 TDP1 CPT: qHTS for Inhibitors of human tyrosyl-DNA phosphodiesterase 1 (TDP1): qHTS in cells in presence of CPT; chicken DT40 Tdp1-/-;hTDP1 cells + 20 nM CPT, ATP luminescence, 48 h; Potency, µM (highest dose often 46.2 µM), without a hit: top-dose activity change, negative = growth inhibition, usual class: inhibitors; 420,000 compounds, 12% hits; AID 686979, 2013; note: potency is the fitted concentration of half-maximal effect; % is set by controls: 0 for no effect and ±100 for the full control effect; nearly all actives have a fitted effect of over 55% in size
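Cell growth measured by CellTiter-Glo luminescence after a minimum 48 h, 37 C compound exposure with 20 nM CPT in Tdp1-knockout DT40 cells stably expressing hTDP1, seeded 400/well; qHTS titration format.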
TDP1 inh: qHTS Assay for Inhibitors of Tyrosyl-DNA Phosphodiesterase (TDP1); Tyrosyl-DNA phosphodiesterase 1 (Homo sapiens), Q9NUW8; recombinant TDP1, AlphaScreen DNA substrate cleavage; Potency, µM (series often up to 130 µM), for inactives: at the top dose activity change, negative = inhibition, hits mostly inhibitors; 350,000 compounds, 0.28% hits; note: potency is the fitted concentration of half-maximal effect; % is set by controls: 0 for no effect and ±100 for the full control effect; nearly all actives have a fitted effect of over 40% in size
Target sequence (Q9NUW8 whole entry, looked up): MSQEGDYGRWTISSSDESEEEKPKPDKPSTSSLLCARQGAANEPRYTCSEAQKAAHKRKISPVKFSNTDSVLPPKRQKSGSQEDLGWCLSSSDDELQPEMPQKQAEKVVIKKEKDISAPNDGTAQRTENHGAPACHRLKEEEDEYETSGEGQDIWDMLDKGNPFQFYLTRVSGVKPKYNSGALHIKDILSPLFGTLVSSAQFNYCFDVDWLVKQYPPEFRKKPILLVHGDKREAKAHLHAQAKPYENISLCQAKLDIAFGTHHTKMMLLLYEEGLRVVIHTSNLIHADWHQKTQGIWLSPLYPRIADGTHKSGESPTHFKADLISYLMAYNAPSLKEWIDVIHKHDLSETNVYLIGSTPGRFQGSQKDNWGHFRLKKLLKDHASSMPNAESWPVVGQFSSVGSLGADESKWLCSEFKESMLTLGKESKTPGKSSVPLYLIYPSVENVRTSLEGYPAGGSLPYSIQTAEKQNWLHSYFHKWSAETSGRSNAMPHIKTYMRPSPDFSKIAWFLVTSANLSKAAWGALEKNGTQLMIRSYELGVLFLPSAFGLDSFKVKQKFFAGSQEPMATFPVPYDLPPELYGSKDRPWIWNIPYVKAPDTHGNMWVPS
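AlphaScreen read-out: signal falls as enzyme removes the 3' tyrosine-FITC from a 5'-biotinylated DNA oligo (15 nM, 5 min, RT). Enzyme was E. coli-made recombinant Tdp1 at 1 nM, exposed to compound for 15 min beforehand; beads 10 ug/ml, 10 min.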
TDP1 cell noCPT: qHTS for Inhibitors of human tyrosyl-DNA phosphodiesterase 1 (TDP1): qHTS in cells in absence of CPT | DT40 Tdp1-/- hTDP1 cells, no CPT, ATP luminescence, 48 h | Potency, µM (top dose mostly 46.2 µM), for inactives: at the top dose activity change, negative = growth inhibition, usual class: inhibitors | 420,000 compounds, 15% hits | AID 686978, 2013; note: potency is the fitted concentration of half-maximal effect; % is set by controls: 0 for no effect and ±100 for the full control effect; nearly all actives have a fitted effect of over 55% in size
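Chicken DT40 Tdp1-/- cells stably complemented with human TDP1 were seeded at 400 cells/well with DMSO in place of 20 nM camptothecin. After compound pinning, cells grew at least 48 hr at 37 °C; viability read by CellTiter-Glo luminescence.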
uPA generation: qHTS for Inhibitors of Cell Surface uPA Generation | cell surface uPA generation assay, qHTS | Potency, µM (series often up to 38.3 µM), without a hit: at the top dose activity change, negative = inhibition, actives largely listed as inhibitors | 330,000 compounds, 0.31% hits; active = well fitted inhibition curve with a large enough effect; inconclusive = small, poorly fitted or top-dose-only effect; inactive = no such curve, though single readings can be large or run the other way; tested in mouse RAW 264.7 cells; note: potency is the fitted concentration of half-maximal effect; % is set by controls: 0 for no effect and ±100 for the full control effect; nearly all actives have a fitted effect of over 55% in size
miR-21 reporter: qHTS Assay for Modulators of miRNAs and/orActivators of miR-21; HeLa miR-21 FLuc reporter, luciferase, 48 h; Potency, µM (series often up to 38.3 µM), for inactives: at the top dose activity change, positive = activation, hits mostly activators; 340,000 tested, under 10 active;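 note: % of control where 0% means no effect; miR-21 action dims this reporter so a rising signal means less miR-21 action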
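Using DMEM plus 10% FBS, HeLa miR-21-FLuc cells are incubated with test compounds (final up to about 40uM) for 48 hours; firefly luciferase signal is then imaged following reagent-mediated lysis.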
* = called active by the depositor; u = inconclusive; x = no result shown; [ ] = remark or other dose. Compounds with a hit are over-represented: about 16% of the library has one in this group of screens. Unless noted, calls come from the whole dose curve; as a rule, active = well fitted curve in the direction sought with a large enough effect; inconclusive = small, poorly fitted or top-dose-only effect, or another doubt; inactive = no such curve, though single readings can be large; an effect the other way counts as inactive or inconclusive.

SMILES	DT40 TDP1 CPT	TDP1 inh	TDP1 cell noCPT	uPA generation	miR-21 reporter
Cc1c2cnn(-c3ccccc3)c(=O)c2c(C)n1CC(=O)N1CCN(c2cccc(Cl)c2)CC1	18µM*	3%	13µM*	x	30%
CC(OC(=O)CN1C(=O)c2ccccc2C1=O)C(=O)NC1(C#N)CCCCC1 (centres undefined)	1%	1%	25%	8%	x
Oc1cc(NCc2ccc(F)cc2)cc2cccnc12	x	3%	x	u	x
Cc1cccc(N2CCN(C(=O)c3cc(S(=O)(=O)N4CCCC4)cn3C)CC2)c1C	23µM*	x	u	u	25%
Cc1ccc(S(=O)(=O)CCC(=O)N(CCN2CCOCC2)c2nc3ccccc3s2)cc1	21µM*	6%	16µM*	-9%	x
Oc1ccc(/C=N/N2CCN(C3c4ccccc4-c4ccccc43)CC2)cc1O	8.2µM*	11%	10µM*	-1%	1%
COc1ccc(C2CC(c3ccc(C(F)(F)F)cc3)=NN2c2ccc(S(N)(=O)=O)cc2)cc1 (centres undefined)	18µM*	-10%[56.1 µM]	u	u	x
COc1cc(/C=C2/SC(=O)N(Cc3ccccc3Cl)C2=O)ccc1OCc1ccncc1	18µM*	2%	u	1%	-5%
Cc1cc(NC(=O)c2c(Cl)cccc2Cl)no1	4%	-3%	-6%	13%	5%
COc1ccc(C2CC(=O)c3c([nH]c(C(=O)OC4CCCCCC4)c3C)C2)cc1OC (centres undefined)	3.7µM*	5%	4.6µM*	x	19%
COc1ccc(CCNc2c3ccccc3nc3ccccc23)cc1OC	u	1%	21µM*	-5%	u
COC(=O)[C@H](C(C)C)N(Cc1ccccc1)S(=O)(=O)CCNC1CCCC1	26µM*	0%[56.1 µM]	u	-2%	x
CC(=O)N1c2ccc(S(=O)(=O)N3CCCCC3)cc2CC1C(=O)Nc1ccc(F)cc1C (centres undefined)	-22%	3%	-9%	-4%	3%
CC(=O)Nc1cc2c(cc1NC(=O)c1cnccn1)OCCO2	0%	-6%	-7%	3%	-5%
O=C(CCCN1C(=O)/C(=C/c2ccccc2Cl)SC1=S)Nc1ccccn1	u	0%	u	-2%	u
O=C(COc1ccc2ccc(=O)oc2c1)N1CC[C@@]2(O)CCCC[C@H]2C1	-2%	x	0%	13%	-2%
O=C(COC(=O)c1cc(Cl)ccc1O)NNC(=O)c1ccccc1F	-9%	1%	-20%	6%	x
Cc1ccc(C(C)C)cc1NC(=O)Nc1ccc([N+](=O)[O-])cc1	4.6µM*	x	3.7µM*	-6%	u
CCc1c(C)nc2ncnn2c1N1CCC(C(=O)Nc2ccccc2)CC1	u	3%	16µM*	3%	12%
CC1(C)CC(=O)C2=C(C1)OC1=C(C(=O)CC(C)(C)C1)C2c1cccc([N+](=O)[O-])c1	u	x	16µM*	x	x
O=C(O)c1ccccc1O[C@@H]1O[C@H](C(=O)O)[C@@H](O)[C@H](O)[C@H]1O	x	4%	x	x	x
OC(c1ccc(F)c(F)c1)c1ncc(-c2ccc(F)cc2)[nH]1 (centres undefined)	u	x	-14%	x	x
COc1ccc(OC)c(CNC(=O)c2cc3ccc4cccnc4c3[nH]2)c1	u	7%	26µM*	x	-3%
COC(=O)CN(c1cc(Cl)ccc1OC)S(=O)(=O)c1ccc(C)cc1	u	-3%	18µM*	-7%	30%
CCOC(=O)C1=C(C)NC2=C(C(=O)OC2)C1c1ccccc1 (centres undefined)	u	0%	u	-15%	23%
SMILES	DT40 TDP1 CPT	TDP1 inh	TDP1 cell noCPT	uPA generation	miR-21 reporter
COc1ccc(OC)c(CNc2ncc(-c3ccc(Cl)cc3)n2C)c1	16µM*	5%	16µM*	x	0%
Cc1nnc2c3ccccc3nc(N3CCN(c4ccccc4)CC3)n12	u	0%	u	x	-1%
COc1ccc(CNC(=O)c2ccc(=O)oc2)cc1OC	-2%	3%	-16%	0%	1%
CC(Oc1ccc(Br)cc1Br)C(=O)Nc1cccnc1Cl (centres undefined)	1%	-4%	-3%	-12%	-17%
CCCCOc1cccc(/C=N/NC(=O)c2csc(C)c2C)c1	u	1%	23µM*	5%	-16%
CCN(c1ccccc1)S(=O)(=O)c1ccc(Cl)c(NC(=O)CN2CCN(C)CC2)c1	u	1%	-8%	-3%	x
Cc1ccc(Nc2nc(CSc3nnc(-c4ccc(F)cc4)n3C)cs2)cc1	15µM*	6%	u	-6%	-19%
Cc1cnc(CNc2ccnc(-c3ccc(N(C)C)cc3)n2)cn1	-10%	3%[56.1 µM]	-15%	x	x
CCN(CC)S(=O)(=O)c1cccc(C(=O)Oc2cccc(NC(=O)c3cccs3)c2)c1	u	0%	u	2%	-27%
Cc1ccc(NC(=O)CN(C)S(=O)(=O)c2cccc3nsnc23)cc1C	-27%	10%	-27%	5%	-4%
CC1(C)CC2CC(C)(CN2C(=O)Cc2ccccc2)C1 (centres undefined)	-26%	0%	u	0%	-7%
C=C1C(=O)[C@]23C[C@H]1CCC2[C@@]1(C)C(C[C@@H]3O)[C@](C)(C(=O)O)C[C@H](O)[C@@H]1O (some centres undefined)	2%	x	8%	x	x
Cc1ccc(NS(=O)(=O)c2ccc(C(=O)NCc3ccccn3)cc2)cc1	-27%	2%	1%	-1%	-9%
CCOC(=O)C1=C(C)N(c2ccc(OC)cc2)C(=O)/C1=C\c1ccc(O)c(OCC)c1	23µM*	10%	u	u	26%
Cn1cc(CC(=O)NCc2ccc(F)cc2)c2ccccc21	1%	x	-6%	-6%	-26%
CCCCn1ccnc1C(=O)c1cc(S(=O)(=O)N2CCOCC2)ccc1C	12µM*	6%	10µM*	x	13%
CC(C)(C)C(=O)COC(=O)CCc1nc2ccccc2[nH]c1=O	6%	2%	-2%	2%	-1%
CCN(CC)C(=O)CSc1nc(O)c(Cc2ccc(OC)cc2)c(=O)[nH]1	-8%	u	8%	21%	-1%

High-throughput results as filed in PubChem BioAssay.
